# Sampled rows, rich in hits. Any-hit rate of the full collection: about 6.5%.
# Lassa entry inh – qHTS for Inhibitors of binding or entry into cells for Lassa Virus; Lassa virus pseudotype entry inhibition, cell reporter; Potency, µM (highest dose often 37.9 µM), inactives show top-dose activity change, negative = inhibition, most hits filed as inhibitors; actives 1.2% (n = 300,000); AID 540256, 2011; calls by dose curve; tested in HEK293 cells; note: potency is the fitted concentration of half-maximal effect; nearly all actives have a fitted effect of over 50% in size
# Marburg entry inh – qHTS for inhibitors of binding or entry into cells for Marburg Virus; Marburg virus pseudotyped entry inhibition, cell reporter; Potency, µM (highest dose often 37.8 µM), without a hit: at the highest dose activity change, negative = inhibition, actives largely listed as inhibitors; actives 1.8% (n = 300,000); calls by dose curve; tested in HEK293 cells; note: potency is the fitted concentration of half-maximal effect
# FMDV antiviral – High Throughput Screening for Foot and Mouth Disease Virus Antivirals; FMDV antiviral cell-based qHTS; Potency, µM (doses to about 57.9 µM), without a hit: at the top dose activity change, negative = inhibition, actives largely listed as inhibitors; actives 1.2% (n = 410,000); calls by dose curve; tested in HEK293T cells; note: read-out not given here; potency is the fitted concentration of half-maximal effect; nearly all actives have a fitted effect of over 45% in size
# VACV Venus inh – qHTS for Stage-Specific Inhibitors of Vaccinia Orthopoxvirus: Venus Reporter Primary qHTS | actives 0.46% (n = 330,000) | Vaccinia virus Venus reporter expression, fluorescence | Potency, µM (titrated, usually from 36.5 µM), for inactives: at the highest dose activity change, negative = inhibition, most hits filed as inhibitors | AID 720580, 2013; calls by dose curve; tested in A549 cells; note: potency is the fitted concentration of half-maximal effect; nearly all actives have a fitted effect of over 30% in size
# HCMV antiviral – qHTS Assay for inhibitors of the human cytomegalovirus (HCMV); actives 4.5% (n = 410,000); activity change, negative = inhibition, % at 57.5 µM; HFF cells, HCMV-luciferase reporter, 72 h; hits give low values; in the data active = activity change below about -60%; inconclusive = no clear call, values can overlap the other calls; inactive = above about -39%
#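 Steps: HFFs plated, 16 h 37C; compounds added; HCMV-luciferase added to MOI 1 PFU/cell; 72 h 37C; OneGlo reagent, 5 min room temperature; luminescence read, normalized to controls.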
# Vaccinia mCherry – qHTS for Stage-Specific Inhibitors of Vaccinia Orthopoxvirus: mCherry Reporter Primary qHTS | Vaccinia virus mCherry reporter infection, fluorescence | Potency, µM (highest dose often 36.5 µM), inactives show at the highest dose activity change, negative = inhibition, usual class: inhibitors | actives 0.63% (n = 310,000); calls by dose curve; tested in A549 cells; note: potency is the fitted concentration of half-maximal effect; nearly all actives have a fitted effect of over 35% in size
# Numbers without * were called inactive; i = inactive; ? = inconclusive; / = no result shown; + = active, no number; [ ] = remark or other dose. % is set by controls: 0 for no effect and ±100 for the full control effect.
SMILES,Lassa entry inh,Marburg entry inh,FMDV antiviral,VACV Venus inh,HCMV antiviral,Vaccinia mCherry
Cc1occc1C(=O)N/N=C/c1ccc(OCc2ccccc2)cc1,/,/,47%,/,50,/
Cc1cccc(NC(=O)Cc2coc3ccc4ccccc4c23)n1,?,6.5µM*,-5%,3%,-70*,i
Cc1ccc2[nH]c3c(N4CCN(Cc5ccc6c(c5)OCO6)CC4)ncnc3c2c1,/,1%,/,/,?,/
CC1CCCC(C)N1C(=O)Cn1c(SCC(=O)NCc2ccc3c(c2)OCO3)nc2ccccc21 (stereo unspecified),-2%,-4%,-13%,1%,-68*,-8%
O=C(NCc1ccncc1)c1ccc(OCc2ccccc2)cc1,/,/,-21%,/,-2,/
COc1cc(Cl)c(NS(=O)(=O)c2ccc(-c3cnc(C4CC4)o3)cc2)c(OC)c1,?,/,?,?,-76*,?
COc1ccc(NC(=O)[C@H]2O[C@@H]3OC(C)(C)O[C@@H]3[C@H]3OC(C)(C)O[C@H]32)c(OC)c1,0%[46.1 µM],?,5%,10%,-6,-1%
CCOC(=O)c1ccc(N2C(=O)c3n[nH]c(-c4cccs4)c3C2c2ccc(CC)cc2)cc1 (stereo unspecified),?,?,?,?,-99*,?
CC(C)N1CCc2c(sc(NC(=O)c3cc4cc([N+](=O)[O-])ccc4s3)c2C(N)=O)C1,/,/,-22%,-10%,-95*,?
O=S1(=O)CCC(N(N=Cc2ccco2)c2ccccc2)C1 (stereo unspecified),/,/,/,/,-25,/
Cc1ccc(COC(=O)c2cc([N+](=O)[O-])ccc2N2CCOCC2)cc1,/,/,/,/,-63*,/
O=C(c1ccc(Cn2c(=S)[nH]c3ccccc3c2=O)cc1)N1CCN(c2ccccn2)CC1,?,?,?,?,-65*,-24%
COc1ccc(OC)c(CNC(=O)C2CCCN(S(=O)(=O)N3CCC(C)CC3)C2)c1 (stereo unspecified),/,/,-17%,/,-24,/
Cc1ccc(C)c(N2CCN(C(=O)CCS(=O)(=O)c3ccc4c(c3)NC(=O)C(C)S4)CC2)c1 (stereo unspecified),/,/,16µM*,/,+,/
COc1ccc(/C=C2\CN(Cc3ccccc3)C/C(=C\c3ccc(OC)c(O)c3)C2=O)cc1O,?,?,-12%,?,-101*,7.9µM*
COc1ccc2c(c1)[C@@H](NC(=O)OCc1ccccc1)[C@H](C)[C@@H](c1ccccc1)N2,/,/,/,/,13,/
CC[C@H](C)C(C(=O)N1CCN(C(=O)OC(C)(C)C)CC1)n1cc(C(CC(C)C)NC(=O)OC(C)(C)C)nn1 (stereo partly specified),/,/,-29%,-3%,12,5%
CCCc1cc(=O)oc2c(C)c(O[C@@H]3O[C@H](CO)[C@@H](O)[C@H](O)[C@H]3O)ccc12,-19%,-22%,-12%,-16%,-66*,-25%
Cc1ccc(CNC(=O)COC(=O)c2ccccc2OCC(=O)Nc2ccc(Br)cc2)cc1,/,/,/,-14%,/,i
Cc1cccc(NC(=O)CCNS(=O)(=O)c2ccc3c(c2)CCCC(=O)N3)c1C,?,/,-26%,7%,0,1%
CCCCCCCC/C=C\CCCCCCCC(=O)NCCc1ccc(O)c(O)c1,9.2µM*,4.5µM*,?,-26%,-17,-17%
Cc1nnc(Nc2ccc(F)cc2)c2ccccc12,18%,9%,13%,-11%,19,-14%
Clc1ccc(-c2ccc(C=Nc3ccc(N4CCOCC4)cc3)o2)cc1,-5%,-17%,-7%,-4%,-62*,-11%
CC1(C(=O)O)CCC(C(N)=O)C1(C)C (stereo unspecified),19%,15%[46.1 µM],-11%,-8%,-25,-10%
COC(=O)CC1C(=O)NCCN1C(=S)Nc1cc(C)cc(C)c1 (stereo unspecified),0%,-6%,-20%,-7%,-33,i
SMILES,Lassa entry inh,Marburg entry inh,FMDV antiviral,VACV Venus inh,HCMV antiviral,Vaccinia mCherry
C#CCN(C[C@@H]1[C@@H](OC(=O)NCc2ccco2)[C@@H](OC(=O)NCc2ccco2)Cn2c(=O)ccc(=O)n21)S(=O)(=O)c1ccc(C)cc1,/,/,6.3µM*,7.9µM*,-101*,?
Cc1ccc2c(c1)C(=O)C(=O)N2Cc1ccccc1,/,/,30%,-5%,-28,-13%
CC(C)c1c(C(=O)NCCN2CCOCC2)cnn1-c1nccc(-c2cccs2)n1,/,/,-10%,-13%,/,-23%
CCOC(=O)c1c(C)oc2nc(C)nc(N3CCN(c4ccc(C)cc4C)CC3)c12,-11%[46.1 µM],/,9%,-9%,15,-12%
O=C(C=Cc1cccnc1)c1ccccc1,?,13µM*,32µM*,-6%,-25,-15%
Cc1ccc(C)c(N2CCN(C(=O)c3ccc(CSc4nc5ccncc5[nH]4)cc3)CC2)c1,?,?,18µM*,-20%,?,-15%
CCn1cc(C(=O)O)c(=O)c2cc(F)c(N3CCN(S(=O)(=O)c4ccc(NC(=O)OC)cc4)CC3)cc21,-4%,?,-22%,-5%,-63*,-10%
COC(=O)N1C[C@H](OCc2cn(-c3cc(Cl)cc(Cl)c3)nn2)[C@H](OCc2cn(-c3cc(Cl)cc(Cl)c3)nn2)C[C@@H]1c1ccccc1Br,/,/,/,/,-32,/
O=S1(=O)C=C(Sc2nc3ccccc3s2)c2ccccc21,?,3.7µM*,5µM*,?,/,14µM*
CCN(CC)CCN1C(=O)c2ccccc2NC1c1ccc(OC)c(COc2ccc(NC(C)=O)cc2)c1 (stereo unspecified),/,/,/,-6%,/,30%
O=C1/C(=C/c2cccc([N+](=O)[O-])c2)CCc2ccccc21,-18%,?,-18%,-8%,-9,-15%
CCCCC[C@@H](/C=C/C1C(=O)C=C[C@H]1C/C=C\CCCC(=O)O)OC(C)=O (stereo partly specified),/,/,35µM*,14%,112,?
O=C(N/N=C/c1ccc(-c2ccccc2[N+](=O)[O-])o1)[C@H]1C[C@@H]1c1ccccc1,0.82µM*,?,14%,6%,?,i
NCCc1ccn[nH]1,/,/,-2%,-15%,-67*,-1%
O=C(Nc1cccc(Cl)c1)c1cc(S(=O)(=O)N2CCCc3ccccc32)ccc1F,-5%[46.1 µM],/,-13%,-16%,-21,-16%
Cc1cc(C)cc(C(=O)NCCc2csc(-c3ccc(C(F)(F)F)cc3)n2)c1,-17%[46.1 µM],/,-23%,-7%,18,-13%
CCOC(=O)Cn1cc(/C=C/[N+](=O)[O-])c2ccccc21,/,/,28µM*,/,-74*,/
COc1cccc2cc(C(=O)C3=C(O)C(=O)N(c4cc(C)on4)C3c3cccs3)oc12 (stereo unspecified),/,/,-18%,/,-70*,/
O=[N+]([O-])c1cnn(-c2nc(-c3ccco3)cc(C(F)(F)F)n2)c1,?,-2%,-5%,1%,-97*,-10%
CC(C)(C)OC(=O)CNC(=O)c1[nH]cnc1C(=O)NCCCCCN,/,/,-16%,-9%,-22,i
O=C(Cc1ccc(F)cc1)NC(Cc1c[nH]c2ccccc12)C(=O)O (stereo unspecified),10%,3%[46.1 µM],17%,-2%,-62*,-6%
Cc1ncc2c(c1CNC(=O)c1ccc3c(c1)OCO3)CCN(C(=O)c1ccc3ccccc3c1)C2,/,/,-9%,-27%,/,-7%
O=C(NC1CCN(Cc2ccccc2)CC1)c1ccc(Cn2c(=S)[nH]c3ccc(N4CCOCC4)cc3c2=O)cc1,?,2.8µM*,20%,-10%,49,-1%
